These results are taken from PubChem BioAssay AID485346 (Sanford-Burnham Center for Chemical Genomics, 2010).

SMILES strings stand for the structures. Screen size: about 330,000 compounds; about 10,000 (3%) were called active. This excerpt belongs to a sample that is enriched for actives. Unmarked numbers belong to inactive results.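 The calls were made as follows: active = inhibition of at least 50% at 8 µM in the primary screen; inactive = the rest.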

The target in the assay is Protein Mdm4 (Homo sapiens) + E3 ubiquitin-protein ligase Mdm2 (Homo sapiens) (UniProt O15151+Q00987). The assay can be described thus: inhibitors of human Mdm2-MdmX association, primary screen, cell-based, luminescence, split luciferase, SaOS-2, uHTS (AID 485346). To be noted: SaOS-2 split-luciferase Mdm2/MdmX complementation, at 8 µM, stronger effect = higher value.
Protein Mdm4 (Homo sapiens) + E3 ubiquitin-protein ligase Mdm2 (Homo sapiens), sequence (O15151 whole entry, looked up): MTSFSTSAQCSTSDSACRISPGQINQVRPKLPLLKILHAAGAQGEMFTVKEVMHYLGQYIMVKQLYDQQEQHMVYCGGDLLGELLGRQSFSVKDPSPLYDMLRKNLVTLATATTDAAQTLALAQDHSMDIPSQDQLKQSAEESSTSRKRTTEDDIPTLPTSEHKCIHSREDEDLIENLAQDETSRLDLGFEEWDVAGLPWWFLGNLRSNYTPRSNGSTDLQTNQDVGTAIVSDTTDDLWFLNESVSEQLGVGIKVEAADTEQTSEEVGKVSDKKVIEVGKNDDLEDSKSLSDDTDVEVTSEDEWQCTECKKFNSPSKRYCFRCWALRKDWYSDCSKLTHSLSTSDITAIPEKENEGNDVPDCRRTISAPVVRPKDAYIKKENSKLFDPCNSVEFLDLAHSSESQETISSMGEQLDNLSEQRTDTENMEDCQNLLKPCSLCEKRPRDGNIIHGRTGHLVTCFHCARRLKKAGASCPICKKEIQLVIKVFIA
Protein Mdm4 (Homo sapiens) + E3 ubiquitin-protein ligase Mdm2 (Homo sapiens), sequence (Q00987 whole entry, looked up): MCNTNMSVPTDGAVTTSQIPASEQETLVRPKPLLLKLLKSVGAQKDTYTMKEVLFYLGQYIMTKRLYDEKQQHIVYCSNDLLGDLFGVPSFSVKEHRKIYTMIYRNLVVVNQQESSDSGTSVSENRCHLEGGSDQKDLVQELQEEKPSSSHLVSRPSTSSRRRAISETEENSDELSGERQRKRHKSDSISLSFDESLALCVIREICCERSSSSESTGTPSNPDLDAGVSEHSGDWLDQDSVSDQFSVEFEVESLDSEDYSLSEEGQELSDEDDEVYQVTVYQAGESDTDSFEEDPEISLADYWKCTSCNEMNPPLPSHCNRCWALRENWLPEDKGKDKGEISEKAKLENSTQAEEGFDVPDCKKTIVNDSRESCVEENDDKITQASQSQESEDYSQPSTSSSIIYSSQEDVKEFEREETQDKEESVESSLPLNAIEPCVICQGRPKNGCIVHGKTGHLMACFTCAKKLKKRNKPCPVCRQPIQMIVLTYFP
As a reminder, the inhibition is the relative decrease from the control value, in per cent. In the case of `Cn1cc(/C=C/c2nc3ccccc3c(=O)n2-c2cccc([N+](=O)[O-])c2)c2ccccc21`, the inhibition is 72.2% (active).

With `O=C(Nc1ccc2c(c1)OCO2)c1ccc(N2C(=O)c3ccccc3C2=O)cc1`, the inhibition is 8.21%.

In the case of `COc1ccc(N2CCN(C(=O)CN3C(=O)COc4ccccc43)CC2)cc1`, the inhibition was -8.57%.

Turning to `CSc1nc2ccc(NC(=O)c3c(F)cccc3F)cc2s1`, the inhibition was -79.2%.

As for `Cc1n[nH]c(=O)c2c(NC(=O)COC(=O)c3ncc(Cl)c(Cl)c3Cl)oc(C)c12`, the inhibition is 8.36%.

Take `CCOc1ncccc1C(=O)Nc1ccc(S(=O)(=O)Nc2nc(C)cc(C)n2)cc1`: the inhibition was -16.7%.

For the compound `Cc1nnc(Nc2ccccc2F)s1`, the inhibition was 1.11%.

As to `CC(C)n1cnc2c(NCc3ccccc3)cc(OCC3CCN(C)CC3)cc21`, the inhibition was 22.6%.

Consider `O=C(CSc1nc2ccccc2c(=O)[nH]1)Nc1nc(-c2ccc(Br)cc2)cs1`, for which the inhibition is 75.5% (active).

For `CS(=O)(=O)c1ccc2nc(NC(=O)c3ccc(Cl)nc3)sc2c1`, the inhibition was 20.5%.

Regarding `CCOC(=O)NNC(=O)c1ccc(Cl)cc1`, the inhibition is 9.31%.

`COc1ccc(C(=O)OCc2cc(=O)n3ccsc3n2)cc1F`: the inhibition is 2.88%.

For `O=C(N[C@H]1C/C=C\C(c2ccc(F)cc2)N(Cc2ccccc2)C(=O)C1)OCC1c2ccccc2-c2ccccc21` (stereo partly specified), the inhibition is 20.2%.

With `Cn1c(N)c(C(=O)COC(=O)/C=C/c2cccc(C(F)(F)F)c2)c(=O)n(C)c1=O`, the inhibition is 21.9%.

Take `Cc1ccoc1C(=O)Nc1cccc(Oc2ccccc2)c1`: the inhibition is -66.5%.

For the compound `CN(C)S(=O)(=O)c1ccc(C(=O)NCCN=C2NS(=O)(=O)c3ccccc32)cc1`, the inhibition was 7.98%.

`COc1ccc(NC(=O)CN(C)CC(=O)Nc2cccc(C(F)(F)F)c2)cc1`: the inhibition was 14.9%.

Consider `COc1ccc(C2=Nn3c(nnc3-c3ccccc3OC)SC2)cc1OC1CCCC1`, for which the inhibition is 88.2% (active).

As for `COc1cc(NC(=O)c2ccc(CNc3c(N4CCCC4)c(=O)c3=O)cc2)cc(OC)c1OC`, the inhibition was -9.99%.

On to `COc1cccc(/C=N/Nc2cc(C)nc(-c3ccccc3O)n2)c1O`, for which the inhibition is 93.4% (active).

`Cc1ccc2c(Cl)c(C(=O)Nc3nn[nH]n3)sc2c1`: the inhibition was 16.7%.

For the compound `NC(=O)CSc1nnc(NC(=O)c2ccc3ccccc3c2)s1`, the inhibition is -8.44%.

For `Cc1cc(=O)n2nc(N3CCC(C(=O)Nc4c(F)c(F)c(F)c(F)c4F)CC3)sc2n1`, the inhibition was 8.91%.

Consider `CC1=C(C(N)=O)C(c2ccc3c(c2)OCO3)n2nc(-c3cccc(C)c3)nc2N1` (stereo unspecified), for which the inhibition is 7.35%.

With `C/C(=N\NC(=O)c1ccc(NS(=O)(=O)c2cccs2)cc1)c1ccc2ccccc2c1`, the inhibition was -6.93%.

As to `O=C1NC2(CCCCC2)N=C1c1ccccc1`, the inhibition was 4.91%.

`CCc1ccc2c(c1)C1(NN=C(c3ccccc3)S1)C(=O)N2` (stereo unspecified): the inhibition was 73% (active).

On to `CC[C@]1(C(=O)OC)[C@H]2C(=O)N(Cc3ccccc3)C(=O)[C@H]2[C@H]2CN=C(SCc3ccc(Cl)cc3)N21`, for which the inhibition is 99.6% (active).

On to `COc1cc(NC(=O)c2[nH]cnc2C(N)=O)cc(C(=O)Nc2cccc(C(F)(F)F)c2)c1`, for which the inhibition was 97.2% (active).

Turning to `CCN(CCCNC(=O)CSc1cc(=O)n(C)c2cc(Cl)ccc12)Cc1ccccc1`, the inhibition was 54.7% (active).

As to `C/C(=N\NC(=O)OC(C)(C)C)c1ccc[nH]1`, the inhibition is -29.2%.

Take `Cc1ccc(NC(=O)C(=O)NCC2CCN(C(=O)c3cccc([N+](=O)[O-])c3)CC2)cc1`: the inhibition is -4.26%.

Consider `CC(C)C[C@H](CO)Nc1nc(N(C)c2cccc(Cl)c2)c2ncn(C(C)C)c2n1`, for which the inhibition was 22.9%.

Take `CCNS(=O)(=O)c1ccc(NC(=O)Nc2cccc(C(F)(F)F)c2)cc1`: the inhibition was 52.6% (active).

For the compound `CN(C(=O)c1cccc([N+](=O)[O-])c1)c1ccccc1C(=O)NCc1ccccc1`, the inhibition is 10.9%.

Regarding `Cn1cc(S(=O)(=O)N2CCN(c3ccc(F)cc3)CC2)c(=O)n(C)c1=O`, the inhibition is 8.49%.

Consider `CC(C)[C@@H]1COC(c2cccc(C3=N[C@H](C(C)C)CO3)c2)=N1`, for which the inhibition was -13.9%.

Consider `C=CCOc1ccc(/C=C/C(=O)OC(C)C(=O)Nc2ccc(NC(C)=O)cc2)cc1` (stereo unspecified), for which the inhibition is 4.16%.

Consider `CCN(C[C@H]1N[C@@](CC)(C(=O)OC)[C@H]2C(=O)N(Cc3ccccc3)C(=O)[C@@H]12)S(=O)(=O)c1ccccc1`, for which the inhibition is 9.24%.

In the case of `OCCCNc1nc(-c2ccccc2)c2cc(Cl)ccc2n1`, the inhibition was 19.5%.

Take `CC(=O)Oc1ccc(-c2nc3c(C)cccc3c(=O)o2)cc1`: the inhibition was 15.5%.

With `CCOc1cnc(C(=O)NNC(=O)c2ccccc2Br)o1`, the inhibition was -14.2%.

Regarding `CCOc1cccc(C(=O)Nc2nnc(-c3cccs3)s2)c1`, the inhibition was -36.4%.

As for `COc1cc(OC)c(OC)cc1/C=N/Nc1ncnc2c1[nH]c1ccc(C)cc12`, the inhibition is 78.4% (active).

In the case of `Cc1ccc(OCc2nnc(NC(=O)OCC(C)C)s2)cc1`, the inhibition is -16.4%.

As for `COc1ccc(-c2nnc(NC(=O)CS(=O)(=O)c3ccc(Cl)cc3)o2)c(OC)c1`, the inhibition is -3.12%.

With `CN(C)CC(O)COc1ccc(C(C)(C)c2ccc(OCC(O)CN(C)C)cc2)cc1` (stereo unspecified), the inhibition is 97.5% (active).

For `Cc1ccccc1OCC(=O)Nc1ccc(S(=O)(=O)N2CCOCC2)cc1`, the inhibition was -21.2%.

With `c1ccc(-c2nccc(-c3ccc(-n4cnc5ccccc54)cc3)n2)nc1`, the inhibition is 28.4%.

Regarding `COc1cccc(-c2cccc(NC(=O)C3CCN(C4CCC4)CC3)c2)c1`, the inhibition is -1.08%.

Take `CCSc1nnc(NC(=O)c2ccc(C)cc2)s1`: the inhibition was -64.2%.

Turning to `Cn1nccc1C(=O)NC1CCCc2c1cnn2-c1ccc(F)cc1F` (stereo unspecified), the inhibition was 26.9%.

Take `Cc1nc(N2CCN(c3ccccn3)CC2)c2c(C)c(C(=O)Nc3ccc(F)c(Cl)c3)sc2n1`: the inhibition was 61.2% (active).

In the case of `COC(=O)C[n+]1cccc2ccccc21`, the inhibition is 6.08%.

Regarding `COc1cccc2[nH]c(C(=O)NCCc3ccccc3)cc12`, the inhibition was -35.8%.

Turning to `COCc1nnc(NC(=O)c2ccc3c(c2)OCO3)s1`, the inhibition was -40.4%.

Consider `N#C/C(=C\c1ccc(-c2cccc([N+](=O)[O-])c2)o1)C(=O)NCCN1CCOCC1`, for which the inhibition was 10.3%.

Consider `COc1ccc(N2CCN(C(CNS(=O)(=O)c3ccc(C)cc3)c3ccccc3)CC2)cc1` (stereo unspecified), for which the inhibition is 10.9%.

Take `COc1ccccc1NC(=O)CCC(=O)N1CC(C)Oc2ccc(C)cc21` (stereo unspecified): the inhibition was 13.9%.

Consider `Cc1cccc(-n2c(C)cc(/C=N/NC(N)=S)c2C)c1`, for which the inhibition is -13.2%.

For `Cc1cccc(CN2CCC(CNC(=O)Nc3ccc(F)c(Cl)c3)CC2)c1`, the inhibition was 51.6% (active).

In the case of `Cc1cccc(NC(=O)CN2CCN(CC(=O)NCC3(N4CCCCC4)CCCCC3)CC2)c1C`, the inhibition was -24.2%.

Regarding `CC(C)CCN(C(=O)c1csnn1)C(C(=O)NC1CCCC1)c1ccccc1` (stereo unspecified), the inhibition is 1.25%.

Consider `O=C(CCc1nc2ccccc2c(=O)[nH]1)OCC(=O)c1cccc(Cl)c1`, for which the inhibition was 30.6%.

Turning to `Cc1cc([N+](=O)[O-])c(-c2ccc(/C=N/n3cnnc3)o2)cc1Cl`, the inhibition was 26.5%.

As for `CCn1cc(CCC(=O)NCc2ccc(F)cc2)c2ccccc21`, the inhibition was -7.13%.

With `COc1cccc(CNC(=O)Cc2csc(Nc3nc(=S)[nH]c4ccccc34)n2)c1`, the inhibition is 60.5% (active).

With `COc1ccc(CCNC(=O)c2cnc(Cl)c(Cl)c2)cc1`, the inhibition was -0.067%.

Turning to `NC(=O)CCC(NS(=O)(=O)c1ccc(Cl)cc1)C(=O)NCc1ccccc1Cl` (stereo unspecified), the inhibition is 20.8%.

Turning to `CCOc1cc(-c2cc(-c3ccc(NC(C)=O)cc3)nc(N)c2C#N)ccc1O`, the inhibition was 62.3% (active).

Take `COc1ccc(C2CC(c3cccs3)=NN2c2nc(C)c(C(C)=O)s2)cc1OC` (stereo unspecified): the inhibition is 67.5% (active).

Turning to `Cn1c(=O)n(C)c2cc(C(=O)Nc3ccc(Br)cc3)ccc21`, the inhibition was 56.8% (active).

As to `Cc1ccccc1CNC(=O)CCC(=O)N1Cc2ccccc2Oc2ncccc21`, the inhibition was 18.7%.

Take `C=CCn1c(=S)[nH]c2scc(-c3ccco3)c2c1=O`: the inhibition was -19.1%.

On to `O=C(/C=C/c1ccc(Cl)c([N+](=O)[O-])c1)c1cccnc1`, for which the inhibition was 84.3% (active).

For the compound `COc1ccc(CN(C)C(=O)CC(c2ccccc2)c2ccccc2)cc1`, the inhibition is 2.66%.

On to `Cn1nccc1C(=O)NC1CCCc2c1cnn2-c1ccccc1F` (stereo unspecified), for which the inhibition was -1.1%.

In the case of `O=C(Cn1cnc2c(nnn2Cc2ccc(F)cc2)c1=O)NCc1ccc2c(c1)OCO2`, the inhibition is 7.94%.

In the case of `COc1ccc(CNC(=O)C[C@H]2C[C@H](C(=O)N3CCOCC3)[C@@]3(C)c4[nH]c5cc(CCC(=O)N(C)C)ccc5c4CCN3C2=O)cc1OC`, the inhibition was 49.5%.

Take `CC1CCCN(C(=O)CN2C(=O)c3ccccc3S2(=O)=O)C1` (stereo unspecified): the inhibition is 3.88%.

As to `Cc1cccc(C)c1NC(=O)CSc1ccc([N+](=O)[O-])cn1`, the inhibition was 7.43%.

`CCCCSc1nnc2c(n1)OC=Nc1ccccc1-2`: the inhibition was -25.2%.

With `O=C(CN1C(=O)C2C3C=CC(C3)C2C1=O)Nc1nc(-c2ccccn2)cs1` (stereo unspecified), the inhibition was 33.1%.

With `COc1ccc(Cl)cc1NC(=O)CN(C)C(=O)c1cc2ccccc2cc1OC`, the inhibition was 29.4%.

Take `Cc1ccc2nc3c(cc(C(=O)NCCc4ccccc4)c(=N)n3CC3CCCO3)c(=O)n2c1` (stereo unspecified): the inhibition was 27.8%.

Consider `O=C(COC(=O)c1ccccn1)NNC(=O)c1ccc(Br)cc1`, for which the inhibition was 2.38%.

Regarding `C=C(C)c1cccc(C(C)(C)NC(=O)NCCN(CC)CC)c1`, the inhibition was 14.6%.

In the case of `COc1cc2c(cc1OC)CN(C(C)C(=O)Nc1cccc(S(=O)(=O)N3CCOCC3)c1)CC2` (stereo unspecified), the inhibition was 21.6%.

`CCCCn1c(=S)[nH]c2cc(S(=O)(=O)N3CCCCC3)ccc21`: the inhibition was -7.07%.

`CN(Cc1ccccc1)S(=O)(=O)c1nnc(NC(=O)c2ccccc2F)s1`: the inhibition was -3.09%.

As to `CCOC(=O)CC1C(=O)NCCN1c1nc2c(C)cccn2c(=O)c1/C=C1\SC(=S)N(C(C)CC)C1=O` (stereo unspecified), the inhibition was 59% (active).
